Inconclusive results are not listed. The list shows a part of the results. Active and inactive are the calls of the source. Unless noted, calls come from the whole dose curve; as a rule, active = well fitted curve in the direction sought with a large enough effect; inconclusive = small, poorly fitted or top-dose-only effect, or another doubt; inactive = no such curve, though single readings can be large; an effect the other way counts as inactive or inconclusive.
How the values were obtained:
[1] = S16 Schwann cell PMP22 intronic element firefly luciferase assay (AID 624032); details: S16 rat Schwann cells, PMP22 element FLuc, 24 h; series mostly up to 57.5 µM;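 note: plate controls were DMSO for no effect and PTC124 positive control mean for full effect; nearly all actives have a fitted effect of over 30% in size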
Outline: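 Rat S16 Schwann cells stably carrying a PMP22 intronic element-driven Fluc reporter were seeded overnight, then exposed to compounds for 24 h at 37 °C. Luminescence was normalized to PTC124 (positive control) and DMSO (0% activity).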

[2] = qHTS Assay for Identifying Gametocytocidal Compounds (AID 743244);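 note: % is set by controls: 0 for no effect and ±100 for the full control effect; actives lower the fluorescent signal which means gametocytes are killed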; details: P. falciparum 3D7 stage III-V gametocytes, alamarBlue, 72 h; max response: stronger effect = lower value
Outline: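 Compounds are pinned into medium, gametocytes (stage III–V, 3D7, 20,000 cells/well) added, and plates held 72 h at 37 °C in 5% CO2. AlamarBlue follows for 24 h before fluorescence reading.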

[3] = S16 Schwann cell PMP22 intronic element beta-lactamase assay (AID 624044; calls by dose curve;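 note: 0% = DMSO and -100% = potassium clavulanate positive control; nearly all actives have a fitted effect of over 15% in size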); details: S16 rat Schwann cells, PMP22 element beta-lactamase FRET, 24 h; series mostly up to 38.3 µM
Outline: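 Beta-lactamase reporter under a PMP22 intronic regulatory element in stable S16 rat Schwann cells; 24 h compound exposure. 460 nm blue signal normalized between DMSO (0%) and potassium clavulanate, with 535 nm FRET tracking viability; curves classed by r2 and response.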

[4] = S16 Schwann cell viability assay (CellTiter-Glo assay) (AID 624031); details: S16 rat Schwann cells viability, 24 h; series mostly up to 57.5 µM;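 note: cellular ATP luminescence as a viability measure; plate controls were DMSO-treated cells for no effect and cell-free wells for full effect; nearly all actives have a fitted effect of over 70% in size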
Outline: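 Native S16 rat Schwann cells in DMEM/10% FBS without phenol red were incubated overnight, then exposed to compounds for 24 h at 37 °C/5% CO2. Viability was read as ATP luminescence (CellTiter-Glo), normalized to no-cell wells and DMSO (0%).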

[5] = qHTS assay for small molecule activators of the p53 signaling pathway (AID 651743; active = well fitted activation curve with a large enough effect in the signal ratio, not every such curve was filed as active; the % refers to the signal ratio; note: % of control where 0% means no effect); details: HCT-116 p53RE-bla, beta-lactamase FRET ratio, 16 h; stronger effect = higher value
Outline: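 Here HCT-116 cells with an integrated p53-responsive beta-lactamase gene were incubated with compounds (16 hours, 37 C) after a 5-hour plating period; beta-lactamase activity was detected as fluorescence intensity via B/G FRET substrate.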

[6] = qHTS assay for environmental chemicals that activate the Aryl hydrocarbon Receptor (AhR) signaling pathway (AID 651777); details: 1A2-DRE human hepatoma cells, luciferase, 24 h; stronger effect = higher value; note: % of control where 0% means no effect; nearly all actives have a fitted effect of over 15% in size
Outline: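 Human hepatoma 1A2-DRE cells, stably carrying a dioxin response element and CYP1A2 promoter driving luciferase, were exposed to compounds for 24 hr at 37 C and 5% CO2. Luciferase signal was then read after 30 min One-Glo at room temperature.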

[7] = biological target: Peroxisome proliferator-activated receptor alpha (Homo sapiens) (UniProt Q07869); assay: qHTS assay for small molecule agonists of the peroxisome proliferator-activated receptor alpha (PPARalpha) signaling pathway (AID 651778); details: PathHunter PPARalpha complementation, chemiluminescence, 6 h; stronger effect = higher value; note: % of control where 0% means no effect
Sequence of Peroxisome proliferator-activated receptor alpha (Homo sapiens) (Q07869 whole entry, looked up): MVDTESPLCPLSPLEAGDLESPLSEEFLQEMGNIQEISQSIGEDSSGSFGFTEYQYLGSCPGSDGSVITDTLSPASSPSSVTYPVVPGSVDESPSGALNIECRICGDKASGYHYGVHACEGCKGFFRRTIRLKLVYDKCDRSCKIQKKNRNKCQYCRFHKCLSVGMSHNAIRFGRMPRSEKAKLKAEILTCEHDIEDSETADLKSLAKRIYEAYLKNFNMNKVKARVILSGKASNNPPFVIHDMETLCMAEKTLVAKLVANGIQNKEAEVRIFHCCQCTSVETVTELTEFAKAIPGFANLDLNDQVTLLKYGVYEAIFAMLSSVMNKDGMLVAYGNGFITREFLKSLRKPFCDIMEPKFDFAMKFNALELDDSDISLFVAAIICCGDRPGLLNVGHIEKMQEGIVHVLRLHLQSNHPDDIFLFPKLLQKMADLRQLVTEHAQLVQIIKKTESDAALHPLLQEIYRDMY
Outline: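 Cells plated at 2,000/well and held overnight at 37 C, 5% CO2, then compound added by pin tool for 6 hr; after PathHunter detection reagent and 60 min at room temperature, chemiluminescence from enzyme complementation was read.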

[8] = qHTS assay for small molecule agonists of the antioxidant response element (ARE) signaling pathway measured by Nrf2-dependant transcriptional activity (AID 720636; active = well fitted curve in the direction sought with a large enough effect in the repeat runs; an effect the other way counts as inactive or inconclusive; note: % of control where 0% means no effect); details: ARE-luc HepG2, Nrf2 luciferase reporter, 16 h; series mostly up to 92.4 µM
Outline: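 ARE-luc HepG2 cells carrying an Nrf2-responsive luciferase reporter were plated in medium with 1% dialyzed FBS, left 6 hr at 37 C to attach, then exposed to compound for 16 hr. Luciferase luminescence was read after ONE-Glo addition.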

[9] = qHTS assay for small molecule agonists of the antioxidant response element (ARE) signaling pathway measured by Nrf2-dependant transcriptional activity - cell viability counter screen (AID 720653; active = well fitted curve in the direction sought with a large enough effect in the repeat runs; an effect the other way counts as inactive or inconclusive; note: % is set by controls: 0 for no effect and ±100 for the full control effect); details: ARE-bla HepG2 viability, CellTiter-Glo ATP luminescence, 16 h; stronger effect = lower value
Outline: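 ARE-bla HepG2 cells (2,000/well) rested 5 hrs at 37C/5% CO2, then exposed to compounds in DMSO for 16 hrs. Viability was read in the same wells as intracellular ATP by luminescence, 30 min at room temperature after reagent addition.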

[10] = qHTS assay for cell viability of HEK293 cells (AID 743288); details: ATP luminescence (CellTiter-Glo), 18 h, stronger effect = lower value; note: % is set by controls: 0 for no effect and ±100 for the full control effect; nearly all actives have a fitted effect of over 50% in size
Outline: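 HEK293, 18 h, 37 C, ATP luminescence. Cells at 2,000/well were allowed at least 5 h to settle before dosing; CellTiter-Glo developed 30 min at RT.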

[11] = biological target: DNA polymerase kappa (Homo sapiens) (UniProt Q9UBT6); assay: qHTS for Inhibitors of Polymerase Kappa: Confirmatory Assay for Cherry-picked Compounds (AID 720501); details: purified Pol-kappa, fluorescent strand-displacement substrate; note: potency is the fitted concentration of half-maximal effect
Sequence of DNA polymerase kappa (Homo sapiens) (Q9UBT6 whole entry, looked up): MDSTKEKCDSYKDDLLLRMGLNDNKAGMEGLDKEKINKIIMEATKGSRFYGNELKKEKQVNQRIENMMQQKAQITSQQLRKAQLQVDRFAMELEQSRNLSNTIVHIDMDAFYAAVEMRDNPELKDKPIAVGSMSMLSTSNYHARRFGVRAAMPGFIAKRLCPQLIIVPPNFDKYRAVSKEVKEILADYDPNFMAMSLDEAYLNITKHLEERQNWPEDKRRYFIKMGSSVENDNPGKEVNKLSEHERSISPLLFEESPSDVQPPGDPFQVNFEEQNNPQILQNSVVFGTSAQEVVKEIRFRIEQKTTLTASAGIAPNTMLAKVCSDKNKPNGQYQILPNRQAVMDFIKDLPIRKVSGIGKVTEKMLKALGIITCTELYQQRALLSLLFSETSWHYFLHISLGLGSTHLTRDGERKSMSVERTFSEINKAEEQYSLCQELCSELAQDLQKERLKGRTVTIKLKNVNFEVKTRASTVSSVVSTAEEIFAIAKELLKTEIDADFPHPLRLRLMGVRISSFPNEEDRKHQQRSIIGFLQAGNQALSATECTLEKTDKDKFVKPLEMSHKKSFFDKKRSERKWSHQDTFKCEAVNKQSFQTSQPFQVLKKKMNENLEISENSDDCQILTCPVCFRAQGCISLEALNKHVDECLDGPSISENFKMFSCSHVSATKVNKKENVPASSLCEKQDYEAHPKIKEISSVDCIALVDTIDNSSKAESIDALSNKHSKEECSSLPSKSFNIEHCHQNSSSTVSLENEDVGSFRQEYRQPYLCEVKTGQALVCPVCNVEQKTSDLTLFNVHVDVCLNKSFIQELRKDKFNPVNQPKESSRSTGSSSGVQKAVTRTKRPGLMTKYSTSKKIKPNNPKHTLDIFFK
Outline: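 Human Pol-kappa, dispensed at 10 nM, was preincubated with compounds for 15 min at room temperature. Reactions were started with primer/template substrate (50 nM final) carrying a TAMRA reporter strand and BHQ-2-quenched template, and fluorescence (ex 525/em 598 nm) was read at 0 and 10 min.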

[12] = qHTS profiling for inhibitors of Plasmodium falciparum (3D7) proliferation (AID 743322; call rule not given here;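 note: infected erythrocytes exposed to compound for 72 h before lysis; 100% = DMSO vehicle wells and 0% = 0.29 µM artemisinin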); details: P. falciparum 3D7 proliferation; at 28.7 µM (top of the series)
Outline: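 Parasite DNA was quantified by SYBR Green I fluorescence (ex 485, em 535 nm) after overnight lysis in saponin/Triton buffer at room temperature. Cultures at 0.3% parasitemia and 2.5% hematocrit were first exposed to compound for 72 h at 37 C; signals were normalised to artemisinin (0.29 uM) and vehicle wells.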

Cc1cccc(C(=O)O)c1O
Potency [1]: inactive | max response [2]: 2.78% (inactive)

COc1ccccc1Oc1c(NS(=O)(=O)c2ccc(C(C)(C)C)cc2)nc(-c2ncccn2)nc1OCCO
Potency [1]: inactive | outcome [3]: inactive | max response [2]: -3.79% (inactive)

CCCCCCCCCCCCCCCCCCO
outcome [4]: inactive | activation [5]: -2.92% (inactive) | activation [6]: 0.518% (inactive) | max response [7]: -0.423% (inactive) | outcome [8]: inactive | max response [9]: 2.19% (inactive) | max response [2]: 4.31% (inactive) | max response [10]: -6.21% (inactive)

C1CCN2C[C@@H]3C[C@@H](CN4CCCC[C@@H]34)[C@H]2C1
max response [2]: 2.03% (inactive)

CN/C(=C\[N+](=O)[O-])NCCSCc1csc(CN(C)C)n1
Potency [1]: inactive | max response [2]: 18.9% (inactive)

O=C(O)Cn1c(C(=O)Nc2nc(-c3ccccc3Cl)cs2)cc2ccccc21
Potency [1]: inactive | outcome [3]: inactive | max response [2]: 1.71% (inactive)

NS(=O)(=O)c1ccc(C(=O)O)cc1
Potency [1]: inactive | max response [2]: 4.63% (inactive)

COc1ccccc1OCC(O)CO (stereo not given)
max response [2]: 10.4% (inactive)

CCOC(=O)[C@H](CCc1ccccc1)N[C@@H](C)C(=O)N1Cc2cc(OC)c(OC)cc2C[C@H]1C(=O)O
max response [2]: 0.618% (inactive)

O=C(O)c1ccc(OCCCOc2ccc(C(=O)O)cc2)cc1
outcome [4]: inactive | max response [2]: 1.74% (inactive)

CC(C)=CCC[C@@](C)(O)[C@H]1CC=C(C)CC1
max response [2]: 10.2% (inactive)

O=C(O)Cc1ccc(CCNS(=O)(=O)c2ccc(Cl)cc2)cc1
outcome [4]: inactive | max response [2]: 23.5% (inactive)

Cc1c(Cn2ccnc2)c2ccccc2n1CCC(=O)O
outcome [4]: inactive | max response [2]: -9.07% (inactive)

CC1CCN(CCCC(=O)c2ccc(F)cc2)CC1
Potency [1]: inactive | max response [2]: 1.92% (inactive)

CC1CCc2cc(F)cc3c(=O)c(C(=O)O)cn1c23 (stereo not given)
outcome [4]: inactive | max response [2]: -10.9% (inactive)

Cc1ccc2c(c1)c1c3n2CCNC3CCC1 (stereo not given)
max response [2]: 5.73% (inactive)

NC(N)=NS(=O)(=O)c1ccc(N)cc1
Potency [1]: inactive | outcome [3]: inactive

CCN(CC)CCOC(=O)C(c1ccccc1)c1ccccc1
outcome [4]: inactive | max response [2]: -5.96% (inactive)

C/C=C1\[C@H]2C=C(C)C[C@]1(N)c1ccc(=O)[nH]c1C2
max response [2]: 2.62% (inactive)

CN1C(=O)CC(c2ccccc2)C1=O (stereo not given)
max response [2]: -11.3% (inactive)

NC(=O)NC1NC(=O)NC1=O (stereo not given)
max response [2]: -4.09% (inactive)

COc1ccc(-c2cc(=O)c3c(O)cc(O[C@@H]4O[C@H](CO[C@@H]5O[C@@H](C)[C@H](O)[C@@H](O)[C@H]5O)[C@@H](O)[C@H](O)[C@H]4O)cc3o2)cc1O
Potency [11]: 18.9 µM (active) | max response [2]: -2.29% (inactive)

COc1cc(O)cc(O)c1
outcome [4]: inactive | outcome [3]: inactive | max response [2]: -9.75% (inactive)

CCCNC(C)C(=O)Nc1c(C)csc1C(=O)OC (stereo not given)
max response [2]: 7.96% (inactive)

O=c1[nH]c(=O)n([C@H]2C[C@H](O)[C@@H](CO)O2)cc1I
max response [2]: 3.28% (inactive)

COc1ccc(C(=O)N2CCN(CC(=O)N3CCOCC3)CC2)cc1
outcome [4]: inactive | max response [2]: -4.8% (inactive)

O=C(O)/C=C/c1ccc(Cn2ccnc2)cc1
max response [2]: 13.5% (inactive)

NC(=O)N[C@@H](CCC(=O)O)C(=O)O
max response [2]: -4.71% (inactive)

C[C@@H]1O[C@@H](OC[C@H]2O[C@@H](Oc3c(-c4ccc(O)c(O)c4)oc4cc(O)cc(O)c4c3=O)[C@H](O)[C@@H](O)[C@@H]2O)[C@H](O)[C@H](O)[C@H]1O
Potency [1]: inactive | max response [2]: 3.71% (inactive)

Cn1cc(C(=O)[C@@H]2CCc3nc[nH]c3C2)c2ccccc21
max response [2]: -8.94% (inactive)

NCC1CCC(C(=O)Oc2ccc(CCC(=O)O)cc2)CC1 (stereo not given)
outcome [4]: inactive | max response [2]: 9.03% (inactive)

CCOc1ccccc1O[C@H](c1ccccc1)[C@H]1CNCCO1
remaining parasite growth % (stronger effect = lower value) [12]: 89.6%

CCCCCCCCCCOc1cc2c(=O)c(C(=O)OCC)c[nH]c2cc1OCC
remaining parasite growth % (stronger effect = lower value) [12]: 0.552%
